# Bioassay records: PubChem, National Center for Advancing Translational Sciences (NCATS)
# FUS suppressor – suppressors of FUS proteinopathy in yeast. S. cerevisiae FUS-expressing, growth rescue, OD600, 24 h. Potency, µM (highest dose often 76.6 µM), actives largely listed as activators. hit rate 0.24% among 390,000;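 also: plate controls were DMSO vehicle for no effect and reference control for full effect; nearly all actives have a fitted effect of over 55% in size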
#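 Yeast FUS proteinopathy model; galactose-induced FUS (2%), starting OD 0.005. Cpds in dilution series, 24hr, 30C, 99% humidity. Abs 600 nm growth. Pos ctrl CP55940 (top 92uM final); neg ctrl DMSO.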
# gsp antag – antagonists of gsp mutant (McCune-Albright syndrome). gsp-mutant cells, cAMP HTRF, 30 min. Potency, µM (series often up to 76.9 µM), without a hit: at the highest dose activity change, negative = inhibition, most hits filed as inhibitors. hit rate 0.4% among 340,000. AID 624288; calls by dose curve; cell line not stated here;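 also: intracellular cAMP measured with PDE inhibitor Ro 20-1724 present during compound exposure; % is scaled to controls: 0 for no effect and ±100 for the full control effect; nearly all actives have a fitted effect of over 65% in size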
#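 HTRF cAMP measurement after 30 min RT detection following 30 min, 37C compound treatment alongside […] (added as 300 uM solution) in G418-selected cells seeded at 2000/well and grown 16–24 h.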
# 12-LOX inh – inhibitors of human 12S-lipoxygenase ALOX12; Potency, µM (highest dose often 108 µM), for inactives: top-dose activity change, negative = inhibition, most hits filed as inhibitors; hit rate 1.1% among 580,000; purified 12hLO, xylenol orange hydroperoxide absorbance; also: % is scaled to controls: 0 for no effect and ±100 for the full control effect
# Target sequence (P18054 whole entry, looked up): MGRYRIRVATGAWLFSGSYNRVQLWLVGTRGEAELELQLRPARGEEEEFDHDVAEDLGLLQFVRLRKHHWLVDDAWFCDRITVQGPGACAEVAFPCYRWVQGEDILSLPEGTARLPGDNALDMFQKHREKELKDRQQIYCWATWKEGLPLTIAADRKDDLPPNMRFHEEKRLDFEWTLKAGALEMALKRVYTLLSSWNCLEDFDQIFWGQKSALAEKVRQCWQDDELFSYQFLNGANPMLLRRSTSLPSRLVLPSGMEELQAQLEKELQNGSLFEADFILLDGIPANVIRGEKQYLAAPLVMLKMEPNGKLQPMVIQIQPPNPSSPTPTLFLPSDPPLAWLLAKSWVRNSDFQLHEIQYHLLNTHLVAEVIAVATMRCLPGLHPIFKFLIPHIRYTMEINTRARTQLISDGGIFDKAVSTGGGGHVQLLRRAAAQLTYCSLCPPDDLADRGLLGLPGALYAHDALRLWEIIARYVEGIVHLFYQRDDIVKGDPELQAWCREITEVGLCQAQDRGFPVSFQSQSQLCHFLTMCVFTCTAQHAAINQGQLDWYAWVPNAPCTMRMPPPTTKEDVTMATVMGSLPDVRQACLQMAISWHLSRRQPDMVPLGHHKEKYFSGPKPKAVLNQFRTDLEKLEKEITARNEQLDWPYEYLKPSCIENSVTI
#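 Purified human 12hLO (150 nM final) in 25 mM Hepes, 0.01% Triton X-100, pH 7.0 was preincubated 15 min at room temperature with compound. Then 40 uM arachidonic acid was added, 30 min. Hydroperoxide was read by Fe-XO absorbance ratio 573/405 nm.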
# Mito fusion yeast – blocks mitochondrial division or promotes mitochondrial fusion. S. cerevisiae fusion-defective mutant growth rescue, CellTiterGlo 48 h. Potency, µM (titrated, usually from 46.1 µM), for inactives: top-dose growth rescue (activation), hits mostly activators. hit rate 0.23% among 320,000. AID 485298; also: % of control where 0% means no effect; nearly all actives have a fitted effect of over 45% in size
#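 Growth-rescue viability read-out: after 48 h at the non-permissive 37C in glycerol/ethanol YPEG, yeast mitochondrial fusion mutants are measured by CellTiterGlo luminescence; compounds (23 nl pinned per well) restoring growth score as division inhibitors or fusion activators.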
# gsp agonist – agonists of gsp mutant (McCune-Albright syndrome). gsp mutant cells, cAMP HTRF, 30 min. Potency, µM (highest dose often 76.9 µM), for the others: top-dose activation (cAMP increase), usual class: activators. hit rate 0.13% among 340,000. AID 624287; active = well fitted activation curve with a large enough effect; inconclusive = small, poorly fitted or top-dose-only effect, or another doubt; inactive = no such curve, though single readings can be large or run the other way; cell line not stated here;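 also: phosphodiesterase inhibitor Ro 20-1724 added with compounds to block cAMP breakdown; nearly all actives have a fitted effect of over 60% in size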
#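 Cells stably selected in G418 were plated at 2000/well, grown 16-24 hr, then given compounds in DMSO with the PDE inhibitor […] (300 uM solution added) for 30 min at 37C; cAMP was read by HTRF.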
# Active calls of the source: *; i = inactive; ? = inconclusive; · = not tested or not shown; [ ] = remark or other dose. Sampled rows, rich in hits. Any-hit rate of the full collection: about 1.6%. Unless noted, calls follow the shape of the dose curve; as a rule, active = well fitted curve in the direction sought with a large enough effect; inconclusive = small, poorly fitted or top-dose-only effect, or another doubt; inactive = no such curve, though single readings can be large; an effect the other way counts as inactive or inconclusive. Potency is read from the fitted curve at half-maximal effect.
SMILES,FUS suppressor,gsp antag,12-LOX inh,Mito fusion yeast,gsp agonist
O=C(NCCOC(=O)c1ccc(Cl)c(S(=O)(=O)N2CCCCC2)c1)c1ccncc1,i,39.8µM*,·,-0.8%,14.6%
CC(/C=N/n1c(-c2cccnc2)n[nH]c1=S)=C\c1ccccc1,·,-24.3%,0.0%,-2.2%,-37.0%
O=[N+]([O-])c1ccc(NS(=O)(=O)c2ccc(I)s2)c([N+](=O)[O-])c1,·,·,15.8µM*,·,·
Cc1cc(C)c(NC(=O)COC(=O)c2cccc3c2C(=O)c2ccccc2C3=O)c(C)c1,·,-5.7%,-3.9%,29.0%,-57.4%
C=CCC[C@H](Cc1ccc(F)cc1)C(=O)OC[C@H](Cc1c[nH]c2ccccc12)NC(=O)[C@@H](CC=C)CC(=O)N(CCO)Cc1ccccc1,15.8µM*,-18.2%,-11.7%,·,?
Cc1ccc(C(=O)C(Sc2ncc(C(F)(F)F)cc2Cl)c2ccc(C)cc2)cc1 (configuration not stated),·,·,-59.7%,·,·
Cc1ccc(-n2nnnc2SCC(=O)N(C)c2ccccc2C(=O)NCc2ccco2)cc1C,·,·,40.4%,·,·
S=C(NCCCc1ccccc1)Nc1ccc(Br)cc1Cl,·,·,44.7µM*,·,·
COc1ccc(S(=O)(=O)N2C[C@@H]3C[C@H](C2)c2c(-c4ccc(NC(C)=O)cc4)ccc(=O)n2C3)cc1,·,·,-16.1%,·,·
CCNC(=O)N1CCCC(Cc2ncc(C)n2C(C)C)C1 (configuration not stated),·,·,21.9%,·,·
COc1ccccc1C1CCN(Cc2ccccc2)CC1,i,3.2%,-2.3%,-18.5%,-16.8%
COC(=O)[C@]12C[C@H](CC(=O)NCC3CCCCC3)C(=O)N(Cc3cccc4ccccc34)C1=C[C@H](C1CCCC1)O[C@@H]2C,31.6µM*,·,·,·,·
COc1ccc2oc3cc(C)[n+]([O-])c(-c4ccc(Cl)cc4)c3c2c1,·,-0.7%,-18.7%,22.4µM*,-6.8%
CCOC(=O)N1CCN(C(=O)C[C@H]2C[C@@]3(C(=O)OC)C(=C[C@H](C4CCCC4)O[C@@H]3C)N(Cc3cccc4ccccc34)C2=O)CC1,·,·,1.3%,·,·
O=C(NCCSC1CCCC1)c1ccsc1,·,·,-6.6%,·,·
COc1cccc(=O)c2c(C)n(C)c(C)c12,28.2µM*,-27.6%,6.3%,-7.5%,-0.1%
COc1ccc(-c2cc(-c3n[nH]c(=S)n3-c3cc(OC)ccc3OC)[nH]n2)cc1,·,?,44.7µM*,6.7%,-15.5%
Clc1ccc(-c2nnc(SCc3nc4ccccc4o3)o2)cc1,·,·,13.7%,·,·
Cc1[nH]c2ccccc2c1CC(=O)N1CCN(S(=O)(=O)c2ccccc2F)CC1,·,·,4.4%,·,·
O=C1OC(c2ccc(O)cc2)(c2ccccc2O)c2ccccc21 (configuration not stated),·,-1.8%,?,·,-63.1%
Cc1ccc(Cc2c(-c3ccc(Cl)cc3)nc3c(Cl)cc(C(F)(F)F)cn23)cc1,i,·,35.5µM*,·,·
Cc1ccccc1-n1nc(C)c(CCC(=O)N(C)C(C)C)c1Oc1ccccc1F,·,·,23.9%,·,·
CC1(C)Cc2c(sc(NC(=S)NC(=O)c3ccccc3)c2C(=O)O)CO1,i,-12.2%,28.2µM*,5.5%,15.4%
CCS(=O)(=O)C1=NN2C(=N)/C(=C\c3ccc(SCc4ccco4)o3)C(=O)N=C2S1,i,-14.6%,35.5µM*,-0.2%,-21.6%
O=C(Cc1ccccc1Cl)NCc1cccc(C(=O)Nc2ccccc2)c1,·,·,-6.2%,·,·
SMILES,FUS suppressor,gsp antag,12-LOX inh,Mito fusion yeast,gsp agonist
COc1cccc(C(=O)NC(=S)Nc2ccc(N3CCCC3)cc2)c1,i,-7.1%,?,-5.7%,-27.5%
C=CCNc1oc(/C=C/c2cccs2)nc1C#N,·,·,17.8µM*,·,·
CCc1ccc(C(=O)C(C)OC(=O)c2ccc(OCC(N)=O)cc2)cc1 (configuration not stated),·,·,1.4%,·,·
COC(=O)[C@]12C[C@H](CC(=O)NCCCCc3ccccc3)C(=O)N(Cc3ccc4c(c3)OCO4)C1=C[C@H](C(C)C)O[C@@H]2C1CC1,8.91µM*,·,·,·,·
COc1cc(OC)c(C2CC(=O)N3CN(c4ccccc4C)CSC3=C2C#N)cc1OC (configuration not stated),·,·,-11.7%,7.7%,·
CNC1CCCc2ccccc21 (configuration not stated),·,·,34.5%,·,·
CC(C)Cn1c(N)c(C(=O)COC(=O)[C@@H]2CCCN2C(=O)c2cccs2)c(=O)n(C)c1=O,i,-6.6%,21.9%,-2.1%,12.6µM*
COc1cccc(CN2CCN3C(C(=O)Nc4ccccc4)=COC3=NC2=O)c1,·,·,-14.1%,·,·
CCCCn1nc(C(=O)Nc2ccc(F)c(F)c2)c2ccccc2c1=O,·,·,-22.1%,·,·
Cc1ccc(S(=O)(=O)n2nc(-c3ccco3)nc2NCc2ccc(N(C)C)cc2)cc1,?,·,-21.1%,·,·
O=C(Cc1cccc2ccccc12)NC(=S)Nc1cccc(C(=O)O)c1,i,-7.4%,35.5µM*,1.5%,17.0%[15.4 µM]
Cc1ccc(-c2nsc(NC(=O)c3cc(=O)c4ccc(C)c(C)c4o3)n2)s1,·,·,2.9%,·,·
Cc1ccc(-n2nc3cc(C)c(NC(=S)NC(=O)/C=C/c4ccco4)cc3n2)cc1,i,12.2%,44.7µM*,-0.1%,5.9%
O=C(Nc1nc(-c2ccccc2)cs1)c1ccc(N2CCOCC2)c([N+](=O)[O-])c1,i,31.6µM*,·,21.8%,-4.7%[15.4 µM]
O=c1onc2cnc3ccccc3n12,·,·,0.0%,9.2µM*,·
CCOC(=O)C1=C(CN(CCOC)Cc2ccco2)NC(=O)NC1c1ccc(C)cc1 (configuration not stated),·,·,-17.6%,·,·
COc1ccccc1NC(=O)CCCc1nnc2n(C)c(=O)c3sccc3n12,i,10.6%,-9.6%,0.4%,12.6µM*
C#CCOCCOCCOCCNc1nc(N2CCN(C(=O)Cn3cc(CC(C)O)nn3)CC2)nc(N2CCN(C(=O)[C@H](CCCCN)n3cc(CCC(=O)O)nn3)CC2)n1 (some centres not stated),i,11.0%,15.8µM*,-6.9%,?
COc1cccc(NC(=O)CSC2=Nc3ccccc3C3=NC(CC(=O)NCc4ccccc4OC)C(=O)N23)c1 (configuration not stated),35.5µM*,·,?,·,·
COc1ccc(-c2cn(C)c(=O)n3cc(COc4ccc(Cl)cc4)nc23)cn1,·,·,0.0%[176 µM],·,·
CC(=O)N1CCN(c2ccc(Nc3ncnc4c3oc3ccccc34)cc2)CC1,i,28.2µM*,?,-11.6%,3.0%
COc1ccc(NC(=O)Nc2cccs2)cc1Cl,i,-3.9%,39.8µM*,-1.6%,-141.8%
Cc1ccc(NC(=O)c2cc(-c3ccc[nH]3)n[nH]2)cc1F,·,·,10µM*,·,·
Cc1nc(N2CCN(C(=O)c3ccco3)CC2)c2c3c(sc2n1)CCCC3,i,-13.1%,?,10.6%,10.0%
CCCOc1cccc(C2C(C(=O)c3ccco3)=C(O)C(=O)N2c2nnc(C)s2)c1 (configuration not stated),i,-19.3%,7.94µM*,-0.6%,?
CCN=c1scc(C)n1/N=C/c1ccc(O)c(O)c1O,·,-24.5%,?,-1.6%,-42.5%
COc1ccc(-c2nc(CSCC(=O)N3CCN(c4cccc(C)c4C)CC3)c(C)o2)cc1OC,25.1µM*,·,-26.9%,·,·
